Data: PubChem BioAssay (NCATS)
Results filed as inconclusive are left out. The source made the active and inactive calls. Calls come from the whole dose curve; as a rule, active = well fitted cell-killing curve with a large enough effect; inconclusive = small, poorly fitted or top-dose-only effect; inactive = flat fitted curve, though single readings scatter.

Assays:
[1] = Cell Viability - LYMP2-020 (AID 986);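 note: series mostly up to about 92 µM; cells exposed to compound for 24 h at 37 °C; nearly all actives have a fitted effect of over 55% in size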
Outline: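 Seed 2500 cells per well and incubate 5 hr at 37 C. Add compounds at a concentration series and incubate 24 hr at 37 C. Add CellTiter-Glo, wait 30 min at RT, read luminescence, and fit a Hill curve for AC50.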

[2] = Cell Viability - LYMP2-022 (AID 987); note: nearly all actives have a fitted effect of over 55% in size
Outline: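 Cells were seeded at 2500 per well, rested 5 hr at 37 C, and treated with titrated compounds for 24 hr at 37 C. Cellular ATP was then quantified by luciferase luminescence, and AC50 values were derived from Hill-modelled concentration-response curves.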

[3] = Cell Viability - LYMP2-024 (AID 988); note: nearly all actives have a fitted effect of over 60% in size
Outline: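 qHTS cytotoxicity, human lymphoblastoid line, complete medium; 24 h cpd treatment, 37 C; CellTiter-Glo ATP luminescence readout; tetraoctylammonium bromide positive control; AC50 via Hill fit.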

[4] = Cell Viability - LYMP2-026 (AID 989);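 note: cells exposed to compound for 24 h at 37 °C; nearly all actives have a fitted effect of over 50% in size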
Outline: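 Cells are seeded at 2500 per well and held 5 hr at 37 C. Compounds are added in concentration series for 24 hr, then CellTiter-Glo reagent is applied and luminescence read.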

[5] = Cell Viability - LYMP1-002 - Assay at 24 hr (AID 993)
Outline: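 Acute toxicity is measured as concentration-dependent loss of cellular ATP in a human lymphoblastoid line (Coriell LYMP1-002) after 24 h treatment in complete medium. ATP is quantified by luciferase luminescence and AC50 derived by Hill modelling.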

[6] = Cell Viability - LYMP1-002 - Assay at 40 hr (AID 994); note: nearly all actives have a fitted effect of over 60% in size
Outline: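 Cells are plated at 2500 per well and rested 5 hr at 37 C. Compounds are added and incubated 40 hr at 37 C. CellTiter-Glo reagent is added for 30 min at room temperature before luminescence is read.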

Measured: outcome

CN(C)CCOC(c1ccccc1)c1ccccc1 (tested in a mixture with another compound)
inactive: all assays above
